# Test results reported in article PMC11062922 (Nature Chemical Biology, 2023).
# Where two headings read alike, the source gives them in different places.
# Tests used:
# Conditions in all cases: read-out: apparent Kd, n = 1
# MAPK10 = tested on: MAPK10
# PBK = tested on: PBK
# PDGFRB = tested on: PDGFRB
# PRKAA1 = tested on: PRKAA1
# [1] = compound concentrations:100 nM and 1000 nM (sheet 'Lestaurtinib' of Supplementary Table 1),run:Lestaurtinib_02584_R1,Plate:MR017
# [2] = compound concentrations:100 nM and 1000 nM (sheet 'Lestaurtinib' of Supplementary Table 1),run:Lestaurtinib_02584_R3,Plate:MR017
# [3] = compound concentrations:100 nM and 1000 nM (sheet 'Lestaurtinib' of Supplementary Table 1),run:Lestaurtinib_02601_R1,Plate:MR018
# [4] = compound concentrations:100 nM and 1000 nM (sheet 'Lestaurtinib' of Supplementary Table 1),run:Lestaurtinib_02606_R3,Plate:MR019
# [5] = compound concentrations:100 nM and 1000 nM (sheet 'Lestaurtinib' of Supplementary Table 1),run:Lestaurtinib_02724_R2,Plate:MR021
# [6] = compound concentrations:100 nM and 1000 nM (sheet 'Lestaurtinib' of Supplementary Table 1),run:Lestaurtinib_02741_R2,Plate:MR023
# [7] = compound concentrations:100 nM and 1000 nM (sheet 'Lestaurtinib' of Supplementary Table 1),run:Lestaurtinib_02748_R3,Plate:MR024
# [8] = compound concentrations:100 nM and 1000 nM (sheet 'Lestaurtinib' of Supplementary Table 1),run:Lestaurtinib_02766_R1,Plate:MR027
# [9] = compound concentrations:100 nM and 1000 nM (sheet 'Lestaurtinib' of Supplementary Table 1),run:Lestaurtinib_02795_R3,Plate:MR022
# [10] = compound concentrations:100 nM and 1000 nM (sheet 'Lestaurtinib' of Supplementary Table 1),run:Lestaurtinib_02896_R3,Plate:MR030
# [11] = compound concentrations:100 nM and 1000 nM (sheet 'Lestaurtinib' of Supplementary Table 1),run:Lestaurtinib_03172_R1,Plate:MR031
# [12] = compound concentrations:100 nM and 1000 nM (sheet 'Lestaurtinib' of Supplementary Table 1),run:Lestaurtinib_03172_R2,Plate:MR031
# [13] = compound concentrations:100 nM and 1000 nM (sheet 'Lestaurtinib' of Supplementary Table 1),run:Lestaurtinib_03252_R1,Plate:MR032
# [14] = compound concentrations:100 nM and 1000 nM (sheet 'Lestaurtinib' of Supplementary Table 1),run:Lestaurtinib_03252_R2,Plate:MR032
# [15] = compound concentrations:100 nM and 1000 nM (sheet 'Lestaurtinib' of Supplementary Table 1),run:Lestaurtinib_03260_R2,Plate:MR033
# [16] = compound concentrations:100 nM and 1000 nM (sheet 'Lestaurtinib' of Supplementary Table 1),run:Lestaurtinib_02381_R2,Plate:MR004
# [17] = compound concentrations:100 nM and 1000 nM (sheet 'Lestaurtinib' of Supplementary Table 1),run:Lestaurtinib_02741_R1,Plate:MR023
# [18] = compound concentrations:100 nM and 1000 nM (sheet 'Lestaurtinib' of Supplementary Table 1),run:Lestaurtinib_02896_R2,Plate:MR030
# [19] = compound concentrations:100 nM and 1000 nM (sheet 'Lestaurtinib' of Supplementary Table 1),run:Lestaurtinib_02381_R1,Plate:MR004
substance,measurement,setting,value
Lestaurtinib,potency estimated from few doses,"MAPK10; compound concentrations:100 nM and 1000 nM (sheet 'Lestaurtinib' of Supplementary Table 1),run:Lestaurtinib_02572_R1,Plate:MR015",896 nM
same,potency estimated from few doses,"MAPK10; compound concentrations:100 nM and 1000 nM (sheet 'Lestaurtinib' of Supplementary Table 1),run:Lestaurtinib_02577_R2,Plate:MR016",636 nM
same,potency estimated from few doses,"MAPK10; compound concentrations:100 nM and 1000 nM (sheet 'Lestaurtinib' of Supplementary Table 1),run:Lestaurtinib_02577_R3,Plate:MR016",743 nM
same,potency estimated from few doses,MAPK10; [1],744 nM
same,potency estimated from few doses,MAPK10; [2],692 nM
same,potency estimated from few doses,MAPK10; [3],819 nM
same,potency estimated from few doses,MAPK10; [4],845 nM
same,potency estimated from few doses,"MAPK10; compound concentrations:100 nM and 1000 nM (sheet 'Lestaurtinib' of Supplementary Table 1),run:Lestaurtinib_02624_R1,Plate:MR020",802 nM
same,potency estimated from few doses,"MAPK10; compound concentrations:100 nM and 1000 nM (sheet 'Lestaurtinib' of Supplementary Table 1),run:Lestaurtinib_02624_R2,Plate:MR020",1320 nM
same,potency estimated from few doses,"MAPK10; compound concentrations:100 nM and 1000 nM (sheet 'Lestaurtinib' of Supplementary Table 1),run:Lestaurtinib_02624_R3,Plate:MR020",818 nM
same,potency estimated from few doses,"MAPK10; compound concentrations:100 nM and 1000 nM (sheet 'Lestaurtinib' of Supplementary Table 1),run:Lestaurtinib_02724_R1,Plate:MR021",870 nM
same,potency estimated from few doses,MAPK10; [5],518 nM
same,potency estimated from few doses,"MAPK10; compound concentrations:100 nM and 1000 nM (sheet 'Lestaurtinib' of Supplementary Table 1),run:Lestaurtinib_02724_R3,Plate:MR021",573 nM
same,potency estimated from few doses,MAPK10; [6],929 nM
same,potency estimated from few doses,"MAPK10; compound concentrations:100 nM and 1000 nM (sheet 'Lestaurtinib' of Supplementary Table 1),run:Lestaurtinib_02748_R1,Plate:MR024",747 nM
same,potency estimated from few doses,"MAPK10; compound concentrations:100 nM and 1000 nM (sheet 'Lestaurtinib' of Supplementary Table 1),run:Lestaurtinib_02748_R2,Plate:MR024",824 nM
same,potency estimated from few doses,MAPK10; [7],1610 nM
same,potency estimated from few doses,"MAPK10; compound concentrations:100 nM and 1000 nM (sheet 'Lestaurtinib' of Supplementary Table 1),run:Lestaurtinib_02765_R1,Plate:MR026",795 nM
same,potency estimated from few doses,"MAPK10; compound concentrations:100 nM and 1000 nM (sheet 'Lestaurtinib' of Supplementary Table 1),run:Lestaurtinib_02765_R3,Plate:MR026",501 nM
same,potency estimated from few doses,MAPK10; [8],1530 nM
same,potency estimated from few doses,MAPK10; [9],886 nM
same,potency estimated from few doses,"MAPK10; compound concentrations:100 nM and 1000 nM (sheet 'Lestaurtinib' of Supplementary Table 1),run:Lestaurtinib_02802_R2,Plate:MR029",1410 nM
same,potency estimated from few doses,"MAPK10; compound concentrations:100 nM and 1000 nM (sheet 'Lestaurtinib' of Supplementary Table 1),run:Lestaurtinib_02896_R1,Plate:MR030",532 nM
same,potency estimated from few doses,MAPK10; [10],592 nM
same,potency estimated from few doses,MAPK10; [11],784 nM
same,potency estimated from few doses,MAPK10; [12],591 nM
same,potency estimated from few doses,MAPK10; [13],932 nM
same,potency estimated from few doses,MAPK10; [14],717 nM
same,potency estimated from few doses,MAPK10; [15],671 nM
same,potency estimated from few doses,"PBK; compound concentrations:100 nM and 1000 nM (sheet 'Lestaurtinib' of Supplementary Table 1),run:Lestaurtinib_02364_R3,Plate:MR002",2310 nM
same,potency estimated from few doses,PBK; [16],1820 nM
same,potency estimated from few doses,"PBK; compound concentrations:100 nM and 1000 nM (sheet 'Lestaurtinib' of Supplementary Table 1),run:Lestaurtinib_02606_R1,Plate:MR019",1970 nM
same,potency estimated from few doses,PBK; [4],2120 nM
same,potency estimated from few doses,PBK; [17],1530 nM
same,potency estimated from few doses,PBK; [7],1440 nM
same,potency estimated from few doses,PBK; [8],1690 nM
same,potency estimated from few doses,"PBK; compound concentrations:100 nM and 1000 nM (sheet 'Lestaurtinib' of Supplementary Table 1),run:Lestaurtinib_02766_R3,Plate:MR027",1760 nM
same,potency estimated from few doses,PBK; [18],1580 nM
same,potency estimated from few doses,PBK; [10],1970 nM
same,potency estimated from few doses,PBK; [11],1810 nM
same,potency estimated from few doses,"PBK; compound concentrations:100 nM and 1000 nM (sheet 'Lestaurtinib' of Supplementary Table 1),run:Lestaurtinib_03172_R3,Plate:MR031",1840 nM
same,potency estimated from few doses,"PDGFRB; compound concentrations:100 nM and 1000 nM (sheet 'Lestaurtinib' of Supplementary Table 1),run:Lestaurtinib_02364_R1,Plate:MR002",2200 nM
same,potency estimated from few doses,PDGFRB; [19],1570 nM
same,potency estimated from few doses,"PDGFRB; compound concentrations:100 nM and 1000 nM (sheet 'Lestaurtinib' of Supplementary Table 1),run:Lestaurtinib_02407_R3,Plate:MR005",428 nM
same,potency estimated from few doses,"PDGFRB; compound concentrations:100 nM and 1000 nM (sheet 'Lestaurtinib' of Supplementary Table 1),run:Lestaurtinib_02437_R2,Plate:MR007",717 nM
same,potency estimated from few doses,"PDGFRB; compound concentrations:100 nM and 1000 nM (sheet 'Lestaurtinib' of Supplementary Table 1),run:Lestaurtinib_02437_R3,Plate:MR007",1300 nM
same,potency estimated from few doses,"PDGFRB; compound concentrations:100 nM and 1000 nM (sheet 'Lestaurtinib' of Supplementary Table 1),run:Lestaurtinib_02438_R2,Plate:MR008",2020 nM
same,potency estimated from few doses,"PDGFRB; compound concentrations:100 nM and 1000 nM (sheet 'Lestaurtinib' of Supplementary Table 1),run:Lestaurtinib_02438_R3,Plate:MR008",1360 nM
same,potency estimated from few doses,"PDGFRB; compound concentrations:100 nM and 1000 nM (sheet 'Lestaurtinib' of Supplementary Table 1),run:Lestaurtinib_02443_R1,Plate:MR009",1570 nM
same,potency estimated from few doses,"PDGFRB; compound concentrations:100 nM and 1000 nM (sheet 'Lestaurtinib' of Supplementary Table 1),run:Lestaurtinib_02443_R3,Plate:MR009",279 nM
same,potency estimated from few doses,"PDGFRB; compound concentrations:100 nM and 1000 nM (sheet 'Lestaurtinib' of Supplementary Table 1),run:Lestaurtinib_02473_R1,Plate:MR010",982 nM
same,potency estimated from few doses,"PDGFRB; compound concentrations:100 nM and 1000 nM (sheet 'Lestaurtinib' of Supplementary Table 1),run:Lestaurtinib_02487_R1,Plate:MR012",998 nM
same,potency estimated from few doses,"PDGFRB; compound concentrations:100 nM and 1000 nM (sheet 'Lestaurtinib' of Supplementary Table 1),run:Lestaurtinib_02496_R1,Plate:MR013",1610 nM
same,potency estimated from few doses,"PDGFRB; compound concentrations:100 nM and 1000 nM (sheet 'Lestaurtinib' of Supplementary Table 1),run:Lestaurtinib_02496_R3,Plate:MR013",1530 nM
same,potency estimated from few doses,"PDGFRB; compound concentrations:100 nM and 1000 nM (sheet 'Lestaurtinib' of Supplementary Table 1),run:Lestaurtinib_02566_R2,Plate:MR014",1700 nM
same,potency estimated from few doses,"PDGFRB; compound concentrations:100 nM and 1000 nM (sheet 'Lestaurtinib' of Supplementary Table 1),run:Lestaurtinib_02566_R3,Plate:MR014",1620 nM
same,potency estimated from few doses,"PDGFRB; compound concentrations:100 nM and 1000 nM (sheet 'Lestaurtinib' of Supplementary Table 1),run:Lestaurtinib_02577_R1,Plate:MR016",1800 nM
same,potency estimated from few doses,PDGFRB; [1],1790 nM
same,potency estimated from few doses,"PDGFRB; compound concentrations:100 nM and 1000 nM (sheet 'Lestaurtinib' of Supplementary Table 1),run:Lestaurtinib_02584_R2,Plate:MR017",1590 nM
same,potency estimated from few doses,PDGFRB; [2],1990 nM
same,potency estimated from few doses,PDGFRB; [3],1820 nM
same,potency estimated from few doses,"PDGFRB; compound concentrations:100 nM and 1000 nM (sheet 'Lestaurtinib' of Supplementary Table 1),run:Lestaurtinib_02601_R2,Plate:MR018",1400 nM
same,potency estimated from few doses,"PDGFRB; compound concentrations:100 nM and 1000 nM (sheet 'Lestaurtinib' of Supplementary Table 1),run:Lestaurtinib_02601_R3,Plate:MR018",1970 nM
same,potency estimated from few doses,PDGFRB; [5],749 nM
same,potency estimated from few doses,PDGFRB; [17],1370 nM
same,potency estimated from few doses,PDGFRB; [6],1340 nM
same,potency estimated from few doses,"PDGFRB; compound concentrations:100 nM and 1000 nM (sheet 'Lestaurtinib' of Supplementary Table 1),run:Lestaurtinib_02741_R3,Plate:MR023",1830 nM
same,potency estimated from few doses,"PDGFRB; compound concentrations:100 nM and 1000 nM (sheet 'Lestaurtinib' of Supplementary Table 1),run:Lestaurtinib_02768_R3,Plate:MR028",1580 nM
same,potency estimated from few doses,"PDGFRB; compound concentrations:100 nM and 1000 nM (sheet 'Lestaurtinib' of Supplementary Table 1),run:Lestaurtinib_02795_R1,Plate:MR022",1320 nM
same,potency estimated from few doses,PDGFRB; [9],1600 nM
same,potency estimated from few doses,"PDGFRB; compound concentrations:100 nM and 1000 nM (sheet 'Lestaurtinib' of Supplementary Table 1),run:Lestaurtinib_02802_R1,Plate:MR029",1590 nM
same,potency estimated from few doses,"PDGFRB; compound concentrations:100 nM and 1000 nM (sheet 'Lestaurtinib' of Supplementary Table 1),run:Lestaurtinib_02802_R3,Plate:MR029",1930 nM
same,potency estimated from few doses,PDGFRB; [18],849 nM
same,potency estimated from few doses,PDGFRB; [10],573 nM
same,potency estimated from few doses,PDGFRB; [11],1130 nM
same,potency estimated from few doses,PDGFRB; [12],754 nM
same,potency estimated from few doses,PDGFRB; [13],1320 nM
same,potency estimated from few doses,PDGFRB; [14],970 nM
same,potency estimated from few doses,"PDGFRB; compound concentrations:100 nM and 1000 nM (sheet 'Lestaurtinib' of Supplementary Table 1),run:Lestaurtinib_03260_R1,Plate:MR033",1570 nM
same,potency estimated from few doses,PDGFRB; [15],1930 nM
same,potency estimated from few doses,"PRKAA1; compound concentrations:100 nM and 1000 nM (sheet 'Lestaurtinib' of Supplementary Table 1),run:Lestaurtinib_02339_R2,Plate:MR001",860 nM
same,potency estimated from few doses,"PRKAA1; compound concentrations:100 nM and 1000 nM (sheet 'Lestaurtinib' of Supplementary Table 1),run:Lestaurtinib_02339_R3,Plate:MR001",1330 nM
same,potency estimated from few doses,"PRKAA1; compound concentrations:100 nM and 1000 nM (sheet 'Lestaurtinib' of Supplementary Table 1),run:Lestaurtinib_02364_R2,Plate:MR002",936 nM
same,potency estimated from few doses,"PRKAA1; compound concentrations:100 nM and 1000 nM (sheet 'Lestaurtinib' of Supplementary Table 1),run:Lestaurtinib_02367_R3,Plate:MR003",951 nM
same,potency estimated from few doses,PRKAA1; [19],919 nM
same,potency estimated from few doses,PRKAA1; [16],900 nM
